# Screening data (PubChem BioAssay)
# Sampled rows, rich in hits. Any-hit rate of the full collection: about 4.3%.
# ADAM10 inh: human ADAM10 inhibitors, primary screen, biochemical, QFRET, HTS. Disintegrin and metalloproteinase domain-containing protein 10 (Homo sapiens), O14672. recombinant ADAM10, EDANS/DABCYL FRET peptide cleavage, 3 h. inhibition, % at 7 µM. 0.62% of 370,000 active. AID 720582, 2013;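 active means inhibition above a per-campaign cutoff equal to the mean of compounds falling between control-based bounds plus 3 SD, cut at about 20% in these data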;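 further: 0% = DMSO wells while the 100% control is not disclosed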
# GRIN3A LBD mod: binders of NR3A ligand-binding domain, primary screen, biophysical, differential scanning fluorimetry, uHTS; Glutamate receptor ionotropic, NMDA 3A (GRIN3A) ligand-binding domain; 2.5% of 340,000 active; NR3A LBD differential scanning fluorimetry, Tm shift; 0% = protein alone, 100% = glycine-bound protein; Tm shift relative to glycine control, % at 25 µM;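 active means melting temperature shift of at least 10% of the positive control shift, at one fixed dose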
# FAS-TE inh: FAS thioesterase domain inhibitors, primary screen, biochemical, fluorescence intensity, uHTS; Fatty acid synthase (Homo sapiens), P49327; recombinant FAS-TE, OMFH fluorogenic substrate, fluorescence endpoint; inhibition, % at 15 µM; 0.67% of 360,000 active;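 active means compounds whose normalised, plate-corrected inhibition of enzyme fluorescence in the single-dose primary screen is 50% or more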;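 further: 0% = DMSO with enzyme and 100% = substrate without enzyme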
# ADAM17 inh: ADAM17 inhibitors, primary screen, biochemical, QFRET; Disintegrin and metalloproteinase domain-containing protein 17 (Homo sapiens), P78536; recombinant ADAM17, EDANS/DABCYL FRET peptide cleavage; inhibition, % at 6.95 µM; 0.83% of 370,000 active;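 active means inhibition above the mean of compounds lying between control limits plus 3 SD, set per campaign, cut at about 8.5% in these data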;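 further: 0% = DMSO-only wells as the low control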
# Target sequence (P78536 215-824 limits assumed): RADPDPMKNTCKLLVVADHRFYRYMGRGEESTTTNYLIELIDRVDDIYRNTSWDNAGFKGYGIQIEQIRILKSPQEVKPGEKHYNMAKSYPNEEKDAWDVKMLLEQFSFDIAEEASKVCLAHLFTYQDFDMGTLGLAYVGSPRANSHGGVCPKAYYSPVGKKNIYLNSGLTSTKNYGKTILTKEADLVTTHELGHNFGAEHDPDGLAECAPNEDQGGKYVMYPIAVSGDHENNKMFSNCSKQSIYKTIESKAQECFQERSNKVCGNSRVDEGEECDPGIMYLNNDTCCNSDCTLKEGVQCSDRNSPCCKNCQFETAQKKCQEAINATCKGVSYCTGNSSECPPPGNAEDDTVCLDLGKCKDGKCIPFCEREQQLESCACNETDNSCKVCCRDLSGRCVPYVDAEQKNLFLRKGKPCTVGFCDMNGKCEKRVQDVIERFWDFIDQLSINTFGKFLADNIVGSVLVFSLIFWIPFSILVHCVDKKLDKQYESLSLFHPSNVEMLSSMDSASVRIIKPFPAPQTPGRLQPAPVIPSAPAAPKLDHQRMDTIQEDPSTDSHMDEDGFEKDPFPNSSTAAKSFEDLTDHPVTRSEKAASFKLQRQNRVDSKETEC
# sPLA2-III inh: human group III sPLA2 inhibitors, primary screen, biochemical, QFRET, BODIPY PC-A2 liposome substrate; AID 743126, 2013; QFRET BODIPY PC-A2 liposome hydrolysis, fluorescence; Group 3 secretory phospholipase A2 (Homo sapiens), Q9NZ20; inhibition, % at 12.2 µM; 0.56% of 370,000 active;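 active means inhibition above mean plus 3 SD of compounds lying within the high and low control bounds, cut at about 19% in these data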;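 further: 0% = median of test compound wells and 100% = no enzyme DMSO wells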
# ADAM10 ctr: ADAM10 inhibitors, counter-screen for ADAM17 exosite inhibitor project, biochemical, FRET, human ADAM10; shares compounds with ADAM17 inh; recombinant ADAM10, EDANS/DABCYL FRET peptide cleavage, 3 h; inhibition, % at 6.95 µM; 47% of 2,900 active; AID 743256, 2014;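 active means mean inhibition over the triplicate runs exceeds the activity threshold set in the earlier primary screen, cut at about 20% in these data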;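 further: 0% = DMSO wells and 100% = marimastat wells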
# ADAM17 confirm: ADAM17 inhibitors, hit retest, confirmation, biochemical, QFRET peptide cleavage. shares compounds with ADAM17 inh. recombinant ADAM17, EDANS/DABCYL QFRET peptide cleavage. inhibition, % at 6.95 µM. 65% of 2,900 active;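 active means mean inhibition across replicates above the hit cutoff set in the primary screen, cut at about 8.5% in these data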;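 further: 0% = DMSO wells and 100% = marimastat wells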
# * = called active by the depositor; · = not tested or not shown.
SMILES,ADAM10 inh,GRIN3A LBD mod,FAS-TE inh,ADAM17 inh,sPLA2-III inh,ADAM10 ctr,ADAM17 confirm
CCc1ccc(C(C)NC(=O)/C(C#N)=C\c2cn[nH]c2-c2ccccc2)cc1 (configuration not stated),17,-4,-63,11*,-24,35*,17*
CC(C)(C)OC(=O)[C@H](Cc1ccccc1)NCC(=O)OCc1ccc(C(=O)NCc2ccccc2)cc1,13,·,·,8.7*,-24,11,8
CS(=O)(=O)c1ccccc1-c1nc(-c2ccc(C(F)(F)F)cc2)no1,18,-33,16,8.7*,-5,9,5
CN(C)c1ccc(NC(=O)c2sc(SCC(=O)Nc3nccs3)nc2N)cc1,8,-1,0,7,-3,·,·
O=C(CN1CCN(c2cccc(C(F)(F)F)c2)CC1)Nc1cccc(C(F)(F)F)c1,13,0,27,8.8*,9,24*,12*
CCOc1ccc(-n2c(SCC(=O)Nc3cccc4ccccc34)nnc2-c2ccncc2)cc1,-11,·,·,-1,7,·,·
COc1ccccc1-c1csc(C(O)(c2ccccc2)C(F)(F)F)n1 (configuration not stated),17,·,22,10*,-28,34*,19*
CCOc1ccc(N(CC(=O)Nc2cccc(C)c2)S(C)(=O)=O)cc1,9,1,1,9.0*,-2,0,2
CCCCNC(=O)C[C@H]1C[C@@]2(C(=O)OC)C(=C[C@H](COCc3ccccc3)O[C@@H]2C)N(CCc2ccc(OC)c(OC)c2)C1=O,-1,·,·,-1,-7,·,·
COC(=O)[C@]12CCCCC=C1N(Cc1ccc(OC)cc1)C(=O)[C@@H]2CC(=O)NCc1cccc(C(F)(F)F)c1,11,·,·,5,-23,·,·
COc1ccc(COC(=O)C2CCN(S(=O)(=O)c3ccc(OC)c(OC)c3)CC2)cc1,9,1,22,9.7*,-14,30*,17*
CCCCCCCCNC(=O)C1CSCCS(=O)(=O)N1Cc1ccccc1 (configuration not stated),-4,·,·,-2,0,·,·
CCOc1ccc(N(CC(=O)NN=C2CCN(C)CC2)S(C)(=O)=O)cc1,12,0,-8,8.7*,-10,-3,-1
Cc1ccc(C)c(S(=O)(=O)N2CCN(C(C(=O)Nc3ccc(F)cc3)c3ccccc3)CC2)c1 (configuration not stated),2,-25,25,-1,1,·,·
O=C1CCCc2c1[nH]c1ccccc21,6,-3,-6,-4,-1,·,·
O=C(CSc1nnc(-c2cccs2)n1Cc1ccco1)Nc1ccc(OCc2ccccc2)cc1,17,·,·,9.4*,-15,23*,12*
N#CCC[C@H]1CC[C@]2(CCCN(C(=O)c3ccno3)C2)O1,-9,·,·,-4,16,·,·
COc1ccc(Nc2oc(COc3ccc(Cl)cc3)nc2C#N)cc1,26*,2,28,13*,-9,31*,18*
O=C(OCc1nc2scc(-c3ccccc3)c2c(=O)[nH]1)c1cc(Cl)ccc1[N+](=O)[O-],12,-7,34,8.6*,-21,1,4
Cc1occc1C(=O)NNC(=O)COc1ccc(Br)cc1Br,12,-2,-6,8.8*,-8,-5,2
COc1ccc(S(=O)(=O)N2CCC(C(=O)NCc3cccc(OC)c3)CC2)cc1,1,1,-4,0,-11,·,·
CCOc1cc(N2CCOCC2)c(OCC)cc1NC(=O)CN1C(=O)NC2(CCc3ccccc32)C1=O (configuration not stated),10,2,-3,8.8*,15,5,4
CCCCc1c(-c2ccccc2OC)ncn1Cc1cccc(C)c1,3,·,·,4,-8,·,·
Cc1nc(N2CCCCC2)c2c(C)c(C(=O)Nc3ccc4c(c3)OCCO4)sc2n1,11,2,22,9.6*,-8,16,11*
Nc1[nH]c(C(=O)c2ccc(Br)cc2)c(-c2ccc(Cl)cc2[N+](=O)[O-])c1C(=O)NCCc1c[nH]c2ccccc12,5,·,·,9.3*,-25,15,14*
SMILES,ADAM10 inh,GRIN3A LBD mod,FAS-TE inh,ADAM17 inh,sPLA2-III inh,ADAM10 ctr,ADAM17 confirm
COC(=O)CSc1nnc(-c2ccc(NS(=O)(=O)c3ccccc3)cc2)o1,0,-4,-1,0,-18,·,·
COC(=O)/C(=C\C=C\c1ccccc1)NC(=O)c1ccccc1,9,-2,1,1,5,·,·
C[C@@H]1CCCN1c1cccc2c1S(=O)(=O)N1CC[C@H](C1)O2,0,·,·,-2,2,·,·
CC(C)C[C@H](NC1(C(=O)NC2CCCCC2)CCCCC1)C(=O)NCCc1c[nH]c2ccccc12,4,·,·,-1,-46,·,·
O=C(CSc1nc2ccc(NC(=O)c3ccccc3C(=O)O)cc2s1)Nc1ccc(F)c([N+](=O)[O-])c1,19,18*,15,9.3*,4,-2,2
Nc1[nH]c(C(=O)c2ccccc2)c(-c2ccc(Cl)cc2)c1C(=O)c1c[nH]c2ccccc12,-12,·,·,-4,-4,·,·
CCO[C@@H]1OC(C(N)=O)=C[C@H](c2cn(C(C)=O)c3ccccc23)[C@H]1CCCO,5,-1,-10,-4,5,·,·
Nn1c(SCC(=O)Nc2ccc3c(c2)OCO3)nnc1-c1ccccc1,-3,2,-8,-2,-3,·,·
Cc1ccc(-c2cc(C(=O)NN=Cc3cccc(OCc4ccccc4)c3)[nH]n2)cc1C,7,·,·,11*,-6,15,12*
Cc1nc(N2CCN(C)CC2)c2c(C)c(C(=O)Nc3ccc(C)c(F)c3)sc2n1,13,-2,3,8.8*,-27,7,8.8*
C[C@H](NC(=O)OCc1ccccc1)P(=O)(O)O,5,·,·,-3,0,·,·
Cc1noc(/C=C/N(C)C)c1S(=O)(=O)N1CCCC(C(=O)NC2CCCCC2)C1 (configuration not stated),4,-3,2,3,0,·,·
CC[C@H](CCCCCCCn1ccc2ccccc21)CCC(=O)N(c1ccccc1)c1ccccc1,0,·,·,1,-5,·,·
O=C(CN1C(=O)S/C(=C\c2ccc(F)cc2)C1=O)Nc1cccc(S(=O)(=O)NCc2ccco2)c1,9,11*,33,9.2*,-45,21*,12*
